This passage reports Potency and activation results from PubChem BioAssay (NCATS).

Test [1] concerns the target Cellular tumor antigen p53 (Homo sapiens) (UniProt P04637). Briefly: Primary qHTS for small molecule compounds that upregulate eGFP-tagged delta133p53alpha (in N-terminal) cells. (AID 2060322). Also: nearly all actives have a fitted effect of over 75% in size. Also: potency is read from the fitted curve at half-maximal effect.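 As to activation: cells pre-induced with doxycycline then dosed without doxycycline; 0% = DMSO vehicle and 100% = reference activator.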 As to conditions: NCI-H358 eGFP-delta133p53alpha fluorescence, 24 h; activation: active compounds read high. An outline of the steps: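 NCI-H358 cells pre-induced 24 h with 10 ng/ml doxycycline for eGFP-delta133p53alpha, plated dox-free and exposed 24 h at 37C to titrated compounds. Fixed, Hoechst-stained; gated GFP peak intensity by laser scanning cytometry, normalized to DMSO (0%) and 57.5 uM 5-azacytidine (100%).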
(In general: qHTS replaces the single test concentration by a dilution series.)

In test [2] the target is Aldehyde dehydrogenase, mitochondrial (Homo sapiens) (UniProt P05091). Briefly: qHTS for Inhibitors of the Aldehyde Dehydrogenase Family (ALDH2) Primary screen (AID 2061308).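 Also: plate controls were vehicle for no effect and reference inhibitor for full effect; nearly all actives have a fitted effect of over 55% in size.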 The settings on record: ALDH2 enzyme inhibition qHTS, 1536-well; series mostly up to 56 µM.
A short description of test [3]: qHTS for Inhibitors of the Aldehyde Dehydrogenase Family (ALDH1A2, ALDH1A3, ALDH2, ALDH3A1) (AID 2061307). Also: nearly all actives have a fitted effect of over 50% in size. As to conditions: ALDH inhibition qHTS; series mostly up to 50.3 µM.
In test [4] the target is Aldehyde dehydrogenase 1A1 (Homo sapiens) (UniProt P00352). Briefly: qHTS for Inhibitors of the Aldehyde Dehydrogenase Family (ALDH1A1) Confirmatory screens (AID 2061316). Also: nearly all actives have a fitted effect of over 65% in size. Also: potency is read from the fitted curve at half-maximal effect. The settings on record: ALDH inhibition qHTS; series mostly up to 47.3 µM.
Test [5] addresses Retinaldehyde dehydrogenase 3 (Homo sapiens) (UniProt P47895). Briefly: qHTS for Inhibitors of the Aldehyde Dehydrogenase Family (ALDH1A3) Validation screen (AID 2061312). Also: nearly all actives have a fitted effect of over 45% in size. Also: potency is read from the fitted curve at half-maximal effect. The settings on record: ALDH1A3 enzyme inhibition qHTS validation, fluorescence; series mostly up to 42.4 µM.
For test [6] the target is unchanged. The test can be described thus: qHTS for Inhibitors of the Aldehyde Dehydrogenase Family (ALDH1A3) Primary screen (AID 2061315). Also: potency is read from the fitted curve at half-maximal effect. As to conditions: ALDH inhibition qHTS; series mostly up to 56 µM.
Test [7] deals with Aldehyde dehydrogenase, mitochondrial (Homo sapiens) (UniProt P05091). Briefly: qHTS for Inhibitors of the Aldehyde Dehydrogenase Family (ALDH2) Confirmatory screens (AID 2061303; active = well fitted inhibition curve with a large enough effect; title and protocol of this record describe different tests; also: % is scaled to controls: 0 for no effect and ±100 for the full control effect; nearly all actives have a fitted effect of over 45% in size). The settings on record: ALDH inhibition qHTS; series mostly up to 45.4 µM.
The target of test [8] is Retinal dehydrogenase 2 (Homo sapiens) (UniProt O94788). Briefly: qHTS for Inhibitors of the Aldehyde Dehydrogenase Family (ALDH1A2) Confirmation screens (AID 2061314). Also: % is scaled to controls: 0 for no effect and ±100 for the full control effect; nearly all actives have a fitted effect of over 65% in size. As to conditions: ALDH1A2 enzyme inhibition qHTS confirmation; series mostly up to 45.9 µM.
Test [9] concerns the target Retinaldehyde dehydrogenase 3 (Homo sapiens) (UniProt P47895). Briefly: qHTS for Inhibitors of the Aldehyde Dehydrogenase Family (ALDH1A3) Confirmatory screens (AID 2061311). Also: nearly all actives have a fitted effect of over 60% in size. Also: potency is read from the fitted curve at half-maximal effect. As to conditions: ALDH inhibition qHTS; series mostly up to 46 µM.

Inconclusive results are not listed. A number with no mark means an inactive call. The source made the active and inactive calls. Unless noted, calls follow the shape of the dose curve; as a rule, active = well fitted curve in the direction sought with a large enough effect; inconclusive = small, poorly fitted or top-dose-only effect, or another doubt; inactive = no such curve, though single readings can be large; an effect the other way counts as inactive or inconclusive.

Cellular tumor antigen p53 (Homo sapiens), sequence (P04637 whole entry, looked up): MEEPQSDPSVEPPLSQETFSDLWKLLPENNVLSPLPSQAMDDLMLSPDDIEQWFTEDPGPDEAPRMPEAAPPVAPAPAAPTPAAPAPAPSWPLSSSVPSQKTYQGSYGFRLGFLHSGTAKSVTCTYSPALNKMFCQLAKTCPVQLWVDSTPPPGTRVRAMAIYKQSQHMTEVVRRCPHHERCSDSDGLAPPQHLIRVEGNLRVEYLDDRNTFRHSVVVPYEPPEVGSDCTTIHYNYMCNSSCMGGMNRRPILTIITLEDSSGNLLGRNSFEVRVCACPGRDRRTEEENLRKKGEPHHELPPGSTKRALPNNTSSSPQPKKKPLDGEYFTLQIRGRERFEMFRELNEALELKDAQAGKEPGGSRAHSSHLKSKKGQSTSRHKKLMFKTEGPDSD

As to `CN(C(=O)CN1C(=O)COc2cc(Cl)c(Cl)cc21)[C@@H](CN1CCCC1)c1ccc(-c2cccc(C(N)=O)c2)cc1`, in [1], the Potency is 21.3 µM (active). Moreover, the Potency entry in test [2] was “inactive”.

As to `CC(=O)O[C@H]1CC[C@@]2(CI)C(=CC[C@@H]3[C@@H]2CC[C@]2(C)C(=O)CC[C@@H]32)C1`, the activation in test [1] was 13.7%. The Potency entry in test [3] is “inactive”. Also, the Potency in test [4] is 10.1 µM (active).

As to `Cc1ccc(-n2nccn2)c(C(=O)N2CCN(c3nc4cc(Cl)ccc4o3)CCC2C)c1` (configuration not stated), the activation in [1] was -12.4%. Further, the Potency entry in test [2], in [5] and in test [6] was “inactive” in each case.

On to `CCC1NC(=O)C2C(Cl)C(Cl)CN2C(=O)C(CC)NC(=O)CC(c2ccccc2)NC(=O)C(CO)NC1=O` (configuration not stated), for which the activation in [1] is -6.87%. Further, the Potency entry in [7], in test [2], in [8] and in test [6] was “inactive” in each case.

Take `COc1cc(N2CCN(C)CC2)ccc1N`: the activation in test [1] is 20%. Moreover, the Potency result in test [3] and in test [2] was “inactive” throughout. Further, the Potency in [9] was 25.2 µM (active); in test [6], 1.26 µM (active).

As for `CC/C=C/C=C/C1(C)OC(OC)=C(C(=O)C2C(C)C(=O)c3cc(OC)c(O)c(O)c3C2(C)O)C1=O` (configuration not stated), in test [1], the activation was 0.893%. Besides, the Potency entry in test [3] and in test [2] was “inactive” each time. For the same molecule, the Potency in test [9] was 11 µM (active).

Regarding `CS[C@]1(CO)C(=O)N2[C@H]3C(=CC=C[C@@H]3O)C[C@@]2(SC)C(=O)N1C`, in [1], the activation is -6.11%. Moreover, in test [2], the Potency entry is “inactive”.

On to `CN1[C@@H]2CC[C@H]1CC(OC(=O)C1C=Nc3ccccc31)C2` (some centres not stated), for which the activation in test [1] was -7.64%. The Potency entry in [2], in test [5] and in test [6] was “inactive” each time.

For `NNC(=O)c1nn(Cc2ccc(Cl)cc2Cl)c2ccccc12`, in [1], the activation is 17%. For the same molecule, the Potency entry in test [7], in [2] and in test [6] was “inactive” in each case. Further, the Potency in test [3] was 8.91 µM (active).

As to `C[C@@]1(C(=O)O)CC[C@]2(C)CC[C@]3(C)C4=CC(=O)c5cc(O)c(O)cc5[C@]4(C)CC[C@@]3(C)[C@@H]2C1`, in test [1], the activation is -19.1%. Also, the Potency result in test [7], in test [3], in test [2], in [8] and in test [4] was “inactive” in each case. Besides, the Potency in test [6] is 4.47 µM (active).

As to `N#Cc1ccccc1-c1cc(-c2ccccn2)cn(-c2ccccc2)c1=O`, the activation in test [1] was 10.5%. Also, the Potency result in test [2], in test [5] and in [6] was “inactive” throughout.

For the molecule `COc1ccc(CC2C(=O)NC(C)C(=O)N(C)C3Cc4ccc(cc4)Oc4cc(ccc4OC4OC(CO)C(O)C(O)C4O)CC(C(=O)NC(C)C(=O)NC(CCC(=O)O)C(=O)N2C)N(C)C3=O)cc1` (configuration not stated), in test [1], the activation was 5.36%. For the same molecule, the Potency entry in [2] is “inactive”.

Take `COc1ccc2c(C(=O)c3ccc(Cl)cc3)c(C)n(CC(=O)O)c2c1`: the activation in test [1] was -36.8%. Further, the Potency result in [3], in [2], in test [9], in test [8], in [6] and in test [4] was “inactive” throughout.

Regarding `N#C[C@@H](O[C@@H]1O[C@H](CO[C@@H]2O[C@H](CO)[C@@H](O)[C@H](O)[C@H]2O)[C@@H](O)[C@H](O)[C@H]1O)c1ccccc1`, in test [1], the activation was -19.6%. Moreover, in test [2], the Potency result is “inactive”.

`Cc1cccc(NC(=O)N[C@@H]2N=C(c3ccccc3)c3ccccc3N(C)C2=O)c1`: in test [1], the activation was -11%. Also, the Potency result in [2], in test [5] and in [6] was “inactive” in each case.

Regarding `CC[C@@H]1C[C@H]2CC[C@H](O2)[C@H](C)C(=O)O[C@@H](C)C[C@@H]2CC[C@@H](O2)[C@@H](C)C(=O)O[C@H](CC)C[C@H]2CC[C@H](O2)[C@H](C)C(=O)O[C@@H](C)C[C@@H]2CC[C@@H](O2)[C@@H](C)C(=O)O1`, the Potency in test [1] was 6.3 µM (active). Moreover, in [2], the Potency entry was “inactive”.

Regarding `Cc1[nH]c2ccc(Cl)cc2c1CCN(C)C`, in test [1], the activation is -3.82%. For the same molecule, the Potency result in test [7], in test [3], in test [9], in [8] and in test [6] was “inactive” in each case. Besides, the Potency in [5] is 10 µM (active).

For `CCCCCn1cc(C(=O)Oc2cccc3cccnc23)c2ccccc21`, the activation in [1] is -4.77%. Moreover, the Potency entry in test [2], in test [5] and in test [6] was “inactive” in each case.

Consider `CC(C)[C@@H](CN1CC[C@@](C)(c2cccc(O)c2)[C@@H](C)C1)NC(=O)[C@H]1Cc2ccc(O)cc2CN1`, for which, in test [1], the activation was 29.1%. Further, the Potency entry in [2], in [5] and in test [6] was “inactive” each time.

Take `Cc1cn(C[C@H](N)C(=O)O)c(=O)n(Cc2cc(-c3ccccc3)sc2C(=O)O)c1=O`: the activation in test [1] is 8.11%. Further, the Potency result in test [2], in test [5] and in test [6] was “inactive” in each case.

As to `CN1C2CCC1CC(OC(=O)N1Cc3ccccc3NC1=O)C2` (configuration not stated), the activation in test [1] was 1.43%. Also, the Potency entry in [2], in test [5] and in [6] was “inactive” throughout.

For the molecule `COC1(C[S@@](=O)c2ccccc2)CCN(CCc2c[nH]c3ccc(F)cc23)CC1`, in test [1], the activation is -6.68%. Moreover, the Potency entry in test [2], in test [5] and in test [6] was “inactive” in each case.

For the molecule `Clc1ccc(OCC2=NCCN2)cc1Cl`, the activation in [1] is -0.955%. The Potency entry in test [2], in [5] and in test [6] was “inactive” in each case.

For `O=C(NCCN1CCC2(CC1)C(=O)NCN2c1cccc(F)c1)c1ccc(F)c(F)c1`, the activation in test [1] was 18.1%. Further, the Potency result in test [2], in [5] and in test [6] was “inactive” in each case.
